Measured values: the supplement of paper PMC7156485
“And” between values parts separate entries of the source, which are not always exact repeats. Equal entries are not always repeated.

Each compound was assayed on TDF (assay: H1.0 immunofluorescence intensity relative to DMSO (% of DMSO); higher = stronger H1.0 induction, active = 120 or more). Settings: concentration: 10 µM; 24 h.
Outline: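 Using 384-well plates with 800 cells per well in RPMI plus 10% FBS, HCC1569 and TDF cells were exposed to compounds at 10 µM, in triplicate, for 24 h at 37 °C. Imaging of six fields per well at ×10 followed H1.0 and DAPI staining. The reported quantity, H1.0 nuclear intensity or cell number, is a median of replicates given as percent of the plate control, and HCC1569 values were smoothed for positional effects.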
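Also: TDF is a line of transformed human dermal fibroblasts of mesenchymal origin.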

H1.0 immunofluorescence intensity, inactive:
Cc1ccc(S(=O)(=O)C=CC#N)cc1 98.9 and 92.5
Cc1c(O)cc2c(c1C)OC(C)(CCCC(C)CCCC(C)CCCC(C)C)CC2 [D-γ-Tocopherol] 98.5
CC(C)(C)NCC(O)COc1nsnc1N1CCOCC1.O=C(O)C=CC(=O)O [(S)-Timolol maleate] 87.4
O=NN(CCCl)C(=O)NC1CCCCC1 [Lomustine] 102
OCC1OC(n2cnc3c(NC4CCCC4)ncnc32)C(O)C1O (configuration not stated) [N6-Cyclopentyladenosine] 93.5
CC(=O)OCC(=O)C1(O)CCC2C3CCC4=CC(=O)CCC4(C)C3C(O)CC21C (configuration not stated) [Hydrocortisone 21-acetate] 78
COc1cc2ncnc(N3CCN(C(=O)Nc4ccc(Oc5ccccc5)cc4)CC3)c2cc1OC [PDGF Receptor Tyrosine Kinase Inhibitor III] 102
CCOC(=O)C(C)(C)Oc1ccc(Cl)cc1 [Clofibrate] 99.5
CN(C)C(=O)N=NC(=O)N(C)C [N,N,N',N'-Tetramethylazodicarboxamide] 91.5
Cc1nc(-c2ccccc2)c(-c2ccncc2)o1 94.1
CN1CCC(=C2c3ccccc3C=Cc3ccccc32)CC1.Cl [Cyproheptadine hydrochloride] 111
Cc1cncc2cccc(S(=O)(=O)N3CCCN(C(=O)CN)CC3C)c12.Cl.Cl.O (configuration not stated) [Rho Kinase Inhibitor IV] 98.4
